For seven sequences, binding signal results are on record in paper PMC7862700, “An all-to-all approach to the identification of sequence-specific readers for epigenetic DNA modifications on cytosine”.

Holding throughout (experiment): DAPPL (digital affinity profiling via proximity ligation, sequencing); 10 mM Tris-HCl pH 7.5, 50 mM NaCl, 1 mM DTT, 4% glycerol, room temperature, 30 min; GST-TFs on glutathione beads, 16-mer random dsDNA library, 0.1% formaldehyde crosslink after washing; high values mean tight binding
Common to all, as to conditions: protein: recombinant; tags: N-terminal GST; dsDNA, one strand shown

The target in experiment [1] is T1, FLI1 (Homo sapiens, UniProt Q01543 1-452).
T1 sequence: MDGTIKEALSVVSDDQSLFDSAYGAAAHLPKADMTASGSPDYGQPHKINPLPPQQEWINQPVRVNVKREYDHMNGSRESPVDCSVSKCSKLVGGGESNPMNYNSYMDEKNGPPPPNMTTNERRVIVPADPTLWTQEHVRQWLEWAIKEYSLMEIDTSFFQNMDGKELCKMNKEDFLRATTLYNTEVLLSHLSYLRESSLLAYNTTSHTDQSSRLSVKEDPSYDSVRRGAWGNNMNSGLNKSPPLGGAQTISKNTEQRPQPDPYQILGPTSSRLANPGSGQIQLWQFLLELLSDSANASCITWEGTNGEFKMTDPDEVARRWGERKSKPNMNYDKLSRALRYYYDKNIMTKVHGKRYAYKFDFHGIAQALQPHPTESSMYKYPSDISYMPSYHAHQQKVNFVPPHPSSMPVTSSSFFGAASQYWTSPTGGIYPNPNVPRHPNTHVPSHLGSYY
The essentials: (§1)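 Human transcription factors carrying a GST fusion were produced in yeast, bound to glutathione beads, tagged with DNA barcodes and pooled together with a tag-only sample. Each pool was held with 200 nmole of a random double-stranded 16-mer DNA library in Tris/NaCl/DTT/glycerol buffer for 30 min at room temperature, then washed, crosslinked in 0.1% formaldehyde, proximity-ligated with BsaI/T4 ligase (1 h, 37 °C), PCR-amplified and sequenced on an Illumina NextSeq500. Binding signal is the read frequency of each hexamer for a given factor divided by its frequency in the tag-only sample.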

Experiment [2] deals with T2, ELK1 (Homo sapiens, UniProt P19419 1-428).
T2 sequence: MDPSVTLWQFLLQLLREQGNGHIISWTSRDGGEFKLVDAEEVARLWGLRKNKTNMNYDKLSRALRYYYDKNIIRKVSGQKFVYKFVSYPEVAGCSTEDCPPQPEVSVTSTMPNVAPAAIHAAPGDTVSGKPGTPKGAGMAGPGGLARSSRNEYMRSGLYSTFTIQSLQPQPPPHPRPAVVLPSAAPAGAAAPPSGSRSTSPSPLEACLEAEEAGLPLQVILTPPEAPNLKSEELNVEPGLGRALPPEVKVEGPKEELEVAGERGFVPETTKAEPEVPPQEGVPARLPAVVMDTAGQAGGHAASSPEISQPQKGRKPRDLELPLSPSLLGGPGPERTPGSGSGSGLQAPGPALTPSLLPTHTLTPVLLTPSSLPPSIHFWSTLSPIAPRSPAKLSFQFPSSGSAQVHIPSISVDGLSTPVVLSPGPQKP
The method, boiled down:
as §1

Experiment [3] concerns the target T3, GABPA (Homo sapiens, UniProt Q06546 1-454).
T3 sequence: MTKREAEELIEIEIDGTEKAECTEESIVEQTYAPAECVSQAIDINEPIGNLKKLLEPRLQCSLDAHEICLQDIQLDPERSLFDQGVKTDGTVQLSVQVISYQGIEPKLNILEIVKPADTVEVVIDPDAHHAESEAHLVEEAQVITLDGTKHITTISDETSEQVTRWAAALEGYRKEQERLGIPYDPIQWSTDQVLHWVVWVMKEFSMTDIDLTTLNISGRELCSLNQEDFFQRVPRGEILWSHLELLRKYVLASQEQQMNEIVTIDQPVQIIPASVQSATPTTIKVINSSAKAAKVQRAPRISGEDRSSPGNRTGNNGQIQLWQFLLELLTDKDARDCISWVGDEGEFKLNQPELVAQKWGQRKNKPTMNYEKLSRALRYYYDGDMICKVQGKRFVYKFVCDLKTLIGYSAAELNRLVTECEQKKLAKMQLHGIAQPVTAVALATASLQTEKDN
The method, boiled down: as §1

For experiment [4], the target named is T4, ERG (Homo sapiens, UniProt P11308 1-479).
T4 sequence: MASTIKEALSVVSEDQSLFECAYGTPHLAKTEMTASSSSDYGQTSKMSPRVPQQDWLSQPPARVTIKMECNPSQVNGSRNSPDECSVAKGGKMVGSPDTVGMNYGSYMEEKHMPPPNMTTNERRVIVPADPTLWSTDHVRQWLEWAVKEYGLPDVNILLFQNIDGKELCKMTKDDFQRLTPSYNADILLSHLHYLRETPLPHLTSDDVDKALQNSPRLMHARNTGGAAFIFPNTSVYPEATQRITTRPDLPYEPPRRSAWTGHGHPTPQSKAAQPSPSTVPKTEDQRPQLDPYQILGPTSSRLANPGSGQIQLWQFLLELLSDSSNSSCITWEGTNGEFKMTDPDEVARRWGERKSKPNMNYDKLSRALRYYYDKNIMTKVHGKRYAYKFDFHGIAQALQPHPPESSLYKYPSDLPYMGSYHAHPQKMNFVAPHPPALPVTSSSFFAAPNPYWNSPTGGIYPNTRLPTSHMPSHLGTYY
The essentials:
as §1

The target in experiment [5] is ELF1 (Homo sapiens, UniProt P32519 1-619). The method, boiled down:
as §1

Experiment [6] addresses T5, EHF (Homo sapiens, UniProt Q9NZC4 1-300).
T5 sequence: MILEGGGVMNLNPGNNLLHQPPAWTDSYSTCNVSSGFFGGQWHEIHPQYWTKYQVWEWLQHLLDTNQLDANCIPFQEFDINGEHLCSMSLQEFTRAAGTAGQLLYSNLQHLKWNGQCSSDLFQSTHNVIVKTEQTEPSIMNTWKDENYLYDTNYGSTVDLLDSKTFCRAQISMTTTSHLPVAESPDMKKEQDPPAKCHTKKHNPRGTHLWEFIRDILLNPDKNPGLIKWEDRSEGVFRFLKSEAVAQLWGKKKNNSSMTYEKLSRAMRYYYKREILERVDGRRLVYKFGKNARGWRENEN
The essentials:
as §1

The target of experiment [7] is SPI1 (Homo sapiens, UniProt P17947 1-270). The method, boiled down:
as §1

The target of experiment [8] is SPIB (Homo sapiens, UniProt Q01892 1-262). The essentials:
as §1

The target of experiment [9] is T6, ELK3 (Homo sapiens, UniProt P41970 1-407).
T6 sequence: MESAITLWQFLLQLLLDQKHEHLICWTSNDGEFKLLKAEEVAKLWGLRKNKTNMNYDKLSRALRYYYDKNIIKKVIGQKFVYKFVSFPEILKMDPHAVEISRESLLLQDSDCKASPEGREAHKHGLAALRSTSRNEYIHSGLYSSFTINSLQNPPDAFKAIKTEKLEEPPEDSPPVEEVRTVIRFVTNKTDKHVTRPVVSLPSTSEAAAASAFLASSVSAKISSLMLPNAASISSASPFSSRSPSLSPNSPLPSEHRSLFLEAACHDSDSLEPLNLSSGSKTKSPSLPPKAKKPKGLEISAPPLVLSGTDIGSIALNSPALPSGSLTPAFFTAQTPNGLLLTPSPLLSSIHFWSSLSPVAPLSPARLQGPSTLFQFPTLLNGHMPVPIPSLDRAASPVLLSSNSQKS
The essentials:
as §1

Sequence of SPIB (Q01892 whole entry): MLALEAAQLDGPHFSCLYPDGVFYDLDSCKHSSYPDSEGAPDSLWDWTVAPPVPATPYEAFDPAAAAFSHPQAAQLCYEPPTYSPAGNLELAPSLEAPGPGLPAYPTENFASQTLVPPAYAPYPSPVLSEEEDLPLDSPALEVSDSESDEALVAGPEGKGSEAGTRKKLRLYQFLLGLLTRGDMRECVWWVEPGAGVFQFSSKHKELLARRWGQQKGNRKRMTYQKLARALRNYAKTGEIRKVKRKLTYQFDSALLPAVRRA
Sequence of ELF1 (P32519 whole entry): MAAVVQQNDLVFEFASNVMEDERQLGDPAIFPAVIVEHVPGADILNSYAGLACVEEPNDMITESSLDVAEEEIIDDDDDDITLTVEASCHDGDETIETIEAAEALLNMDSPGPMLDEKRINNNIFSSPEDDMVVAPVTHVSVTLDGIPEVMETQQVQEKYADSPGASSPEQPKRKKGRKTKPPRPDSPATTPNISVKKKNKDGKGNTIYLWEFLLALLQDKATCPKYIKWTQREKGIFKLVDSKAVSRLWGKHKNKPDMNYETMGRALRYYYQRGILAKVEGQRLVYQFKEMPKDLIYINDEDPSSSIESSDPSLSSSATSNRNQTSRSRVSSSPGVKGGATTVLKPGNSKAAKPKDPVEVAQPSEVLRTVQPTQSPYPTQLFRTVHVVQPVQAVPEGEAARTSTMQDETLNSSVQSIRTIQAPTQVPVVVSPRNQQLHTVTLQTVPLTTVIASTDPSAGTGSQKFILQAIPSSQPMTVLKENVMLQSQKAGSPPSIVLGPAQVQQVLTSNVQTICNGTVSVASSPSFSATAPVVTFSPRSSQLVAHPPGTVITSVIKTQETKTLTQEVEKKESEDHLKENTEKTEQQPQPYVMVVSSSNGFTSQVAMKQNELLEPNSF

Consider ATGCCT, for which the binding signal in experiment [1] was 1.38 fold enrichment (6-mer frequency, TF over GST control); in experiment [2], 1.4 fold enrichment (6-mer frequency, TF over GST control); in [3] it was 1.52 fold enrichment (6-mer frequency, TF over GST control); in experiment [4], 1.48 fold enrichment (6-mer frequency, TF over GST control); in experiment [5], 1.35 fold enrichment (6-mer frequency, TF over GST control); in experiment [6] it was 1.42 fold enrichment (6-mer frequency, TF over GST control). Also, the binding signal is 1.32 fold enrichment (6-mer frequency, TF over GST control) in experiment [7]; 1.45 fold enrichment (6-mer frequency, TF over GST control) in [8]; 1.22 fold enrichment (6-mer frequency, TF over GST control) in [9].

Consider AATGCG, for which the binding signal is 1.24 fold enrichment (6-mer frequency, TF over GST control) in experiment [1]; 1.27 fold enrichment (6-mer frequency, TF over GST control) in [2]; 1.27 fold enrichment (6-mer frequency, TF over GST control) in experiment [3]; 1.23 fold enrichment (6-mer frequency, TF over GST control) in [4]; 1.21 fold enrichment (6-mer frequency, TF over GST control) in experiment [5]; 1.32 fold enrichment (6-mer frequency, TF over GST control) in experiment [6]. Besides, the binding signal in [7] was 1.58 fold enrichment (6-mer frequency, TF over GST control); in experiment [8], 1.31 fold enrichment (6-mer frequency, TF over GST control); in experiment [9] it was 1.29 fold enrichment (6-mer frequency, TF over GST control).

Consider ATCGCC, for which the binding signal in [1] was 1.28 fold enrichment (6-mer frequency, TF over GST control); in experiment [2] it was 1.36 fold enrichment (6-mer frequency, TF over GST control); in experiment [3], 1.27 fold enrichment (6-mer frequency, TF over GST control); in experiment [4], 1.29 fold enrichment (6-mer frequency, TF over GST control); in experiment [5], 1.23 fold enrichment (6-mer frequency, TF over GST control); in experiment [6] it was 1.37 fold enrichment (6-mer frequency, TF over GST control). The binding signal was 1.22 fold enrichment (6-mer frequency, TF over GST control) in experiment [7]; 1.29 fold enrichment (6-mer frequency, TF over GST control) in experiment [8]; 1.27 fold enrichment (6-mer frequency, TF over GST control) in experiment [9].

With TACGAT, the binding signal is 1.14 fold enrichment (6-mer frequency, TF over GST control) in experiment [1]; 1.09 fold enrichment (6-mer frequency, TF over GST control) in [2]; 1.17 fold enrichment (6-mer frequency, TF over GST control) in experiment [3]; 1.11 fold enrichment (6-mer frequency, TF over GST control) in [4]; 1.11 fold enrichment (6-mer frequency, TF over GST control) in experiment [5]; 1.03 fold enrichment (6-mer frequency, TF over GST control) in [6]. For the same sequence, the binding signal is 1.09 fold enrichment (6-mer frequency, TF over GST control) in experiment [7]; 1.14 fold enrichment (6-mer frequency, TF over GST control) in experiment [8]; 1.09 fold enrichment (6-mer frequency, TF over GST control) in experiment [9].

As to CCTACT, the binding signal in [1] was 1.73 fold enrichment (6-mer frequency, TF over GST control); in experiment [2], 1.61 fold enrichment (6-mer frequency, TF over GST control); in experiment [3] it was 1.53 fold enrichment (6-mer frequency, TF over GST control); in experiment [4] it was 1.54 fold enrichment (6-mer frequency, TF over GST control); in [5], 1.73 fold enrichment (6-mer frequency, TF over GST control); in experiment [6], 1.69 fold enrichment (6-mer frequency, TF over GST control). The binding signal was 1.77 fold enrichment (6-mer frequency, TF over GST control) in experiment [7]; 1.76 fold enrichment (6-mer frequency, TF over GST control) in [8]; 1.55 fold enrichment (6-mer frequency, TF over GST control) in experiment [9].

For GCTTAC, the binding signal in experiment [1] is 1.19 fold enrichment (6-mer frequency, TF over GST control); in experiment [2], 1.12 fold enrichment (6-mer frequency, TF over GST control); in [3], 1.05 fold enrichment (6-mer frequency, TF over GST control); in [4], 1.19 fold enrichment (6-mer frequency, TF over GST control); in [5], 1.15 fold enrichment (6-mer frequency, TF over GST control); in [6] it was 1.16 fold enrichment (6-mer frequency, TF over GST control). Also, the binding signal in [7] was 1.12 fold enrichment (6-mer frequency, TF over GST control); in experiment [8], 1.12 fold enrichment (6-mer frequency, TF over GST control); in experiment [9], 1.23 fold enrichment (6-mer frequency, TF over GST control).

Turning to CTTCGA, the binding signal in experiment [1] is 1.4 fold enrichment (6-mer frequency, TF over GST control); in experiment [2], 1.33 fold enrichment (6-mer frequency, TF over GST control); in experiment [3], 1.25 fold enrichment (6-mer frequency, TF over GST control); in experiment [4], 1.49 fold enrichment (6-mer frequency, TF over GST control); in [5], 1.41 fold enrichment (6-mer frequency, TF over GST control); in experiment [6], 1.19 fold enrichment (6-mer frequency, TF over GST control). Moreover, the binding signal in [7] was 1.3 fold enrichment (6-mer frequency, TF over GST control); in experiment [8], 1.31 fold enrichment (6-mer frequency, TF over GST control); in [9], 1.57 fold enrichment (6-mer frequency, TF over GST control).
